# Sampled rows, rich in hits. Any-hit rate of the full collection: about 2.6%.
# APOBEC3A inh: blocks human APOBEC3A ssDNA deamination; P31941; recombinant A3A, FAM/TAMRA ssDNA deamination fluorescence; inhibition, % at 20 µM; actives 0.41% (n = 330,000);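 active = at least 40% inhibition at 20 µM here, with at most 30% in a related deaminase screen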;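 note: plate controls were A3A with DMSO for no effect and wells lacking A3A enzyme for full effect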
# A3G deaminase: inhibitors of human APOBEC3G DNA deaminase; inhibition, % at 20 µM; AID 493012; recombinant A3G, ssDNA deamination FAM/TAMRA fluorescence; actives 0.28% (n = 330,000);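 active = inhibition of at least 40% at 20 µM, with no more than 30% in the related APOBEC3A deaminase screen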;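 note: plate controls were DMSO wells with A3G for no effect and wells lacking A3G enzyme for full effect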
# PABP1 MLLE inh: inhibitors of microRNA-mediated deadenylation, human PABP1 MLLE binding; P11940; GST-MLLE / FITC-PAM2 fluorescence polarization; inhibition, % at 20 µM; actives 0.36% (n = 360,000); AID 588489; in the data active = inhibition above about 35%, passing the limit was not always enough;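 note: plate controls were DMSO wells with GST-MLLE for no effect and wells lacking GST-MLLE protein for full effect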
# Target sequence (P11940 whole entry, looked up): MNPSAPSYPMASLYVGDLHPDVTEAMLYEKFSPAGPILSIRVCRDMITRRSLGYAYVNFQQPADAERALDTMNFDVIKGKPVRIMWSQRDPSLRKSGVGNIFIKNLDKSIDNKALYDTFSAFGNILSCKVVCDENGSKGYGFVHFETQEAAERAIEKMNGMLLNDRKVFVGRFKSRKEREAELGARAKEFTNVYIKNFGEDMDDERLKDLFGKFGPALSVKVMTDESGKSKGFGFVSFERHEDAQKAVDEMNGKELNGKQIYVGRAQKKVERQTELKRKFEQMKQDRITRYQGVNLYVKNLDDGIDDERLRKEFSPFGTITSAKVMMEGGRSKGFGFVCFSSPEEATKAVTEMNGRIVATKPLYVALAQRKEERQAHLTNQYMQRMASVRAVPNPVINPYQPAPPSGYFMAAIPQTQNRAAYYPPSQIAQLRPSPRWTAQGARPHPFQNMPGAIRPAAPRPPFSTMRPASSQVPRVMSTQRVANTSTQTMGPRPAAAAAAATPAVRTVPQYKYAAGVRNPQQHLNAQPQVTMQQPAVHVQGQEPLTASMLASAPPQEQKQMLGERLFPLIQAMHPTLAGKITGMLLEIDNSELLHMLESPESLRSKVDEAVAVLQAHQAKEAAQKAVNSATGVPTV
# eIF4H FP inh: inhibitors of RNA binding by human eIF4H; inhibition, % at 35 µM; eIF4H fluorescence polarization binding assay; actives 0.94% (n = 290,000);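 note: calls also rest on retests at 20 µM and on dose response follow-up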
# PHOSPHO1 inh: blocks human PHOSPHO1 phosphatase activity. recombinant PHOSPHO1, absorbance phosphatase assay. inhibition, % at 13.3 µM. actives 1.1% (n = 290,000). AID 1565; in the data active = inhibition above about 60%
# PABP FP inh: PABP-poly(A) binding inhibition; P11940; PABP-poly(A) RNA binding, fluorescence polarization; calls only at 35 µM; actives 1% (n = 290,000); AID 2014;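 note: calls also rest on retests at 20 µM and on dose response follow-up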
# A3A conf: APOBEC3A (human) deaminase inhibition, confirmed; shares compounds with APOBEC3A inh; recombinant A3A, ssDNA deaminase UDG fluorescence assay; inhibition, % at 20 µM; actives 63% (n = 1,400);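 active = inhibition reaching a set limit, 80% of the first screen's cutoff, at 20 µM in any replicate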;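 note: plate controls were DMSO wells with A3A for no effect and wells lacking A3A enzyme for full effect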
# UDG ctr A3A: counter-screen for APOBEC3A inhibitors: UDG | shares compounds with APOBEC3A inh | UDG counterscreen, FAM/TAMRA uracil oligo fluorescence | inhibition, % at 20 µM | 1,000 tested, under 10 active | AID 504714
# * hit, by the source's call; i = inactive; ? = inconclusive; / = no result given; + = active, no number. Unless noted, the rule behind the calls is not given here.
SMILES,APOBEC3A inh,A3G deaminase,PABP1 MLLE inh,eIF4H FP inh,PHOSPHO1 inh,PABP FP inh,A3A conf,UDG ctr A3A
CC1=C(C(=O)N2CCCCCC2)CC(CC(=O)NC2CCCC2)C(=O)N1Cc1ccccc1 (stereo not given),/,/,11.7,/,/,/,/,/
N#Cc1c(Oc2ccc3ccccc3c2)sc(C(=O)c2ccccc2)c1N,-1.3,-1.7,-9.8,-3.1,30.0,i,/,/
O=[N+]([O-])c1ccc(C[n+]2cccc3ccccc32)cc1,42.8*,2.9,-120.4,?,-21.2,i,52.9*,-1.8
CCN(CC(=O)Nc1ccccc1C(F)(F)F)C(=O)C1CSC2(C)CCC(=O)N12 (stereo not given),-0.9,-8.2,-10.6,/,/,/,/,/
N#C/C(=C\c1c[nH]c2ccccc12)C(=O)NCC1CCCO1 (stereo not given),63.2*,21.9,-108.6,-1.6,36.6,i,63.7*,1.8
CCOC(=O)CC1(C)OCC(C[N+]2(C)CCCCC2)O1 (stereo not given),78.0*,16.1,-131.9,4.5,-5.3,i,80.6*,-2.7
COn1cnnc1-c1ccccc1,47.1*,17.5,-97.7,-7.5,15.4,i,6.4,/
Cc1ccc(C(=O)N/N=C/c2ccoc2)cc1C,6.7,1.5,-2.2,8.3,31.3,i,/,/
O=C(/C=C/c1ccco1)NC(=S)Nc1ccccc1,5.5,2.1,9.8,26.7,7.8,i,/,/
C[n+]1ccccc1/C=C/c1ccc2ncccc2c1,74.6*,18.0,-100.5,10.0,-127.0,+,75.3*,-0.1
CC(=O)N1CCN(Cc2nc3cc(NC(=O)COc4cccc(C)c4)ccc3n2C)CC1,-4.4,-5.3,-8.6,-3.7,10.3,i,/,/
Cc1cc(=O)[nH]c(SCC(=O)NCc2ccco2)n1,65.2*,18.1,30.6,67.6,-5.8,i,55.0*,0.9
CCCCn1c(N)c(N(CC)C(=O)c2ccc(Cl)c([N+](=O)[O-])c2)c(=O)[nH]c1=O,49.7*,1.9,-69.5,4.3,-5.9,i,28.5,/
COc1ccc(S(=O)(=O)N2CCOCC2)cc1NC(=O)c1ccc(OC(F)F)cc1,5.4,4.7,-1.4,/,/,/,/,/
O=[N+]([O-])c1ccc(C[n+]2cccc3ccc4cccnc4c32)cc1,15.9,1.8,-0.5,45.5,43.6,i,/,/
CC(C(=O)NC(=O)NC1CCCCC1)N1CCN(c2ccc(O)cc2)CC1 (stereo not given),-2.5,26.2,15.1,/,/,/,/,/
CN1CCC(N(C)S(=O)(=O)c2ccc(NC(=O)COc3ccc(F)cc3)cc2)CC1,63.9*,13.3,-131.0,/,/,/,58.4*,-2.3
CC(C)(C)OC(=O)N1O[C@H]2CC1[C@@H]1[C@@H]2N=NN1CCc1ccncc1,9.4,0.9,-1.0,/,/,/,/,/
CC(=O)Nc1ccc2nc(-c3ccco3)[nH]c2c1,-1.2,-5.3,8.1,15.4,16.2,i,/,/
C=CCn1nnnc1SCC(=O)Nc1cccc(C(F)(F)F)c1,69.7*,23.1,-114.8,2.9,27.4,i,81.4*,-3.0
c1ccc2[nH]c(CSc3nc4ccccc4s3)nc2c1,1.3,-2.1,-12.8,-3.6,13.5,i,/,/
CC(C)[N+](C)(C)CC(O)CN(c1ccccc1)c1ccccc1 (stereo not given),60.7*,10.5,-128.4,-3.9,85.1*,+,70.5*,0.1
Cn1c(-c2ccccc2)cnc1SCC(=O)N1CCCc2ccccc21,3.1,-8.1,1.2,-8.1,-23.9,i,/,/
Cc1cccc(C)c1NC(=O)CN(c1c(C)cccc1C)S(C)(=O)=O,/,/,18.8,/,/,/,/,/
CCCCc1ccc(NC(=O)Nc2c(C)n(C)n(-c3ccccc3)c2=O)cc1,62.2*,-3.4,-1.7,2.0,19.0,i,-8.9,2.0
SMILES,APOBEC3A inh,A3G deaminase,PABP1 MLLE inh,eIF4H FP inh,PHOSPHO1 inh,PABP FP inh,A3A conf,UDG ctr A3A
COCc1c(C(=O)N2CCN(Cc3nc4ccccc4s3)CC2)oc2ccccc12,63.2*,19.9,-89.5,/,/,/,71.5*,-1.8
Cc1nc2nc(C)n(-c3ccccc3)c2s1,48.2,30.0,-91.6,5.1,71.4*,i,46.9*,-2.5
CCc1n[nH]c(=S)n1/N=C/c1c(C)nn(-c2ccccc2)c1Cl,-8.3,21.5,-58.1,4.2,-13.4,i,/,/
CCOc1ccc(NC(=O)CCc2nnc3ccc(N4CCC5(CC4)OCCO5)nn23)cc1,-2.7,-2.7,4.6,-5.4,23.9,i,/,/
NNC(=O)c1cccn(Cc2cccc(C(F)(F)F)c2)c1=O,5.2,8.6,-0.8,4.7,1.8,i,/,/
COC(=O)C1=C(C)N(Cc2ccccc2)C(=NCCCCO)N[C@H]1CCc1ccccc1,44.3*,4.1,-115.8,/,-7.3,/,67.1*,-3.2
Cc1cc(C)c(NC(=S)NC(=O)c2ccccc2)cc1C,/,/,21.6,/,/,/,/,/
Cc1cc(C)c(C)c(S(=O)(=O)N2CCC(C(=O)Nc3ccc(S(=O)(=O)N4CCOCC4)cc3)CC2)c1C,40.6*,3.5,-55.4,-13.7,-25.9,i,1.9,/
CN(C)c1ccc(/C=C(\C#N)C(=O)c2ccccc2)cc1,/,/,i,?,50.8,?,/,/
COC(=O)c1cc(NC(=O)CSc2nc(C)cc(=O)[nH]2)cc(C(=O)OC)c1,-0.3,-3.7,9.9,10.9,-39.9,i,/,/
O=C(C1CCC(=O)N(C2CCCC2)C1)N1CCC(Oc2ccccc2Cl)CC1 (stereo not given),-4.7,-8.8,-4.8,-14.3,28.0,i,/,/
C[N+]12CCCCC1[C@@H](CO)CCC2 (stereo not given in full),56.3*,22.1,-119.4,/,-15.8,/,70.6*,2.1
O=C(Cn1cnc2ccccc21)OCC(=O)N1CCCCC1,1.8,-1.0,-2.0,/,/,/,/,/
COc1ccc(N2CCN(C(CNC(=O)C(=O)NCc3cccnc3)c3ccco3)CC2)cc1 (stereo not given),11.7,-3.3,-3.6,2.1,-25.8,i,/,/
Cc1ccc(CN2C(=O)N/C(=C\c3ccc(-c4ccc(C(=O)O)cc4C)o3)C2=O)cc1,52.9*,20.6,2.9,87.2*,40.9,+,31.7*,-1.1
COc1ccc(CCn2c(C)cc(C(=O)CSc3nnc(N)s3)c2C)cc1,43.7*,-6.9,16.7,7.8,-0.6,i,-5.8,-1.7
CC(C)CC[n+]1ccccc1/C=C/c1ccc(N(C)C)cc1,55.6*,-13.1,-164.6,?,14.1,+,54.1*,-4.0

# Screening results: PubChem BioAssay, Sanford-Burnham Center for Chemical Genomics
